# From the supplement of paper PMC6555819
# System: RXRa DBDmut IVT, anti-RXR (DBD mutation: RXRa K156A/R161A, NR concentration 90 nM)
# Test: PBM binding z-score (relative to random genomic background probes); higher = stronger binding; sequences stand for … in GC…GCGATTGACAGCGTAGAATGAAGG
# Method in brief: (§1)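 Binding buffer was PBS pH 7.4 with 2% milk, 0.02% Triton X-100, 1 mM DTT, 0.2 mg/mL BSA and 0.4 mg/ml salmon testes DNA. In it, ligand-free nuclear receptor dimers were incubated 1 h on custom Agilent 4×180K protein-binding microarrays carrying double-stranded probes. Antibodies against each partner (one per run) detected binding, and z-scores were calculated against random background probes after regression normalization of scanned fluorescence.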
row,Sequence,PBM binding z-score
1,TCTCGGAGGACACGAAAGGCCAGAGCTCGACATC,0.804
2,TGTCAAAGTTCAAAGGTAACGGAAGTATCCACAC,4.29
3,GCTGCTAGATCAGGTTGGTCAGCTAACGGGTACG,-0.411
4,TCATATAGGTAAATCCTAGGTGAAAGTCCGATCT,1.37
5,GCTTACGGGTCAAAGGCTATAGCATGAATAGAAT,1.73
6,TCAAGTAGGTTAGGGGCATTCAGAATGGCGTCGA,1.29
7,ATCTCAAGGTAACAAGTTCAGTGAAAGAGAGGAC,1.34
8,CCGACTGGGGCAGAAAGGTTACTATACCATCCGG,-0.158
9,CTCGAAAGGTCGTGCTCAGGTGCGTATACCAAAC,2.27
10,CCGACTGGGGCATAAGGGTACCATAAGCCAGCCC,-0.871
11,TGTCAAAGTTGAAAGGTAACGTAAGTATCCACAC,-0.369
12,TCGAGTAGGTAAGGGGCATTCAGAATGGCGTCGA,-0.0222
13,CCTACTGGGCCATTCAGAGGTCATTGGTCATATG,0.884
14,CAAACTAGGTCAAAGTCAAAGTCGGTTTGTGCCA,2.32
15,CAAACTAGGTCAAGAGGTCAACGTCCGCTTCCCG,2.76
16,CATACAGGGTCAGCTAGGCCAGAGTCGGGACGGC,2.13
17,GCTTGTATATCAAGGTTAAGAAAGACTAAGCTAA,0.464
18,ATATGTAGGTTAGCGGGTCATTCAGTTTGCGCAT,1.42
19,CGTCCAAGGTCGATGCTAGGTCAGTGAAAGCATT,1.32
20,GCAGACAGGTGAAACGCAGGTTACTCAGGGTGGC,-0.376

row,Sequence,PBM binding z-score
1,CGTCCAAGGTCATAGTAGGTCAGTGAAGACAGAT,4.14
2,ATCTCTAGGTAAGACTCAGTTCTGTGAAGAACGC,0.193
3,TCTCCTAGGTCAACGATGGTCAGCTAATCTGCTA,1.41
4,GGAATGAGGGCATTCGAGTTGATAGCATGGCGAT,3.43
5,GGAACGAGGGCAAGTTGAGAGCAGAGTTTGATGG,2.26
6,TCTTGTAAATCAACAGGAGGTTAAGAAAGATCGA,1.04
7,CTACCAAGGTGAACAAGATCGTTGATTACTATTC,0.225
8,ATCTGTAGGTAACAAGTTCAGTGAAAGAGAGGAC,0.851
9,CCGAGCAGGTTATGGGGCATTCAGGCAACGGTGA,-0.126
10,GGAACGTGGGCAAGTTGATAGCAGAGTTTGATGG,0.175
11,TCGGGTAGGTTAGGGGCATTCAGAATGGCGTCGA,0.943
12,ACTGGGAGGACAAAGGTCAGAGCTACGCCAGTGA,1.06
13,CGTCCAAGGTCTATGCTAGGTCAGTGAAAGCATT,0.335
14,TCGAGAAGGTTACCAATGGGGCATTCAGCTTTCT,0.529
15,GCATATAGGTAATACAAGCTGAAAGTCCGATTGT,0.344
16,TCTTGTAGATCAACAAGAGGTTAAGAAAGATCGA,-0.00375
17,ACTAGCAGGCCATGGGTCACTCAAGATTAGTCCG,-0.507
18,CGAACTAGGTAAGAACAGGACAGTGAAGGATGAT,-0.391
19,ACTAGTTCGTCAGCTGAGGTCACACACAATTCGG,3.38
20,TAGCCTGGGTCATTGGGCCAGTATAGTACGCATC,0.363

# System: RXRa homodimer (NR concentration 180 nM)
# Test: as above
# Method in brief: as §1
row,Sequence,PBM binding z-score
1,TCTCGGAGGACACGAAAGGCCAGAGCTCGACATC,0.296
2,TGTCAAAGTTCAAAGGTAACGGAAGTATCCACAC,7.52
3,GCTGCTAGATCAGGTTGGTCAGCTAACGGGTACG,-0.416
4,TCATATAGGTAAATCCTAGGTGAAAGTCCGATCT,0.983
5,GCTTACGGGTCAAAGGCTATAGCATGAATAGAAT,6.17
6,TCAAGTAGGTTAGGGGCATTCAGAATGGCGTCGA,1.08
7,ATCTCAAGGTAACAAGTTCAGTGAAAGAGAGGAC,1.23
8,CCGACTGGGGCAGAAAGGTTACTATACCATCCGG,1.3
9,CTCGAAAGGTCGTGCTCAGGTGCGTATACCAAAC,4.39
10,CCGACTGGGGCATAAGGGTACCATAAGCCAGCCC,0.269
11,TGTCAAAGTTGAAAGGTAACGTAAGTATCCACAC,2.69
12,TCGAGTAGGTAAGGGGCATTCAGAATGGCGTCGA,0.0821
13,CCTACTGGGCCATTCAGAGGTCATTGGTCATATG,3.6
14,CAAACTAGGTCAAAGTCAAAGTCGGTTTGTGCCA,3.11
15,CAAACTAGGTCAAGAGGTCAACGTCCGCTTCCCG,7.68
16,CATACAGGGTCAGCTAGGCCAGAGTCGGGACGGC,4.21
17,GCTTGTATATCAAGGTTAAGAAAGACTAAGCTAA,0.746
18,ATATGTAGGTTAGCGGGTCATTCAGTTTGCGCAT,2.77
19,CGTCCAAGGTCGATGCTAGGTCAGTGAAAGCATT,1.41
20,GCAGACAGGTGAAACGCAGGTTACTCAGGGTGGC,1.07

row,Sequence,PBM binding z-score
1,CGTCCAAGGTCATAGTAGGTCAGTGAAGACAGAT,6.11
2,ATCTCTAGGTAAGACTCAGTTCTGTGAAGAACGC,-0.166
3,TCTCCTAGGTCAACGATGGTCAGCTAATCTGCTA,3.49
4,GGAATGAGGGCATTCGAGTTGATAGCATGGCGAT,0.995
5,GGAACGAGGGCAAGTTGAGAGCAGAGTTTGATGG,0.94
6,TCTTGTAAATCAACAGGAGGTTAAGAAAGATCGA,1.11
7,CTACCAAGGTGAACAAGATCGTTGATTACTATTC,0.874
8,ATCTGTAGGTAACAAGTTCAGTGAAAGAGAGGAC,0.902
9,CCGAGCAGGTTATGGGGCATTCAGGCAACGGTGA,0.679
10,GGAACGTGGGCAAGTTGATAGCAGAGTTTGATGG,-0.184
11,TCGGGTAGGTTAGGGGCATTCAGAATGGCGTCGA,1.02
12,ACTGGGAGGACAAAGGTCAGAGCTACGCCAGTGA,5.47
13,CGTCCAAGGTCTATGCTAGGTCAGTGAAAGCATT,0.248
14,TCGAGAAGGTTACCAATGGGGCATTCAGCTTTCT,1.86
15,GCATATAGGTAATACAAGCTGAAAGTCCGATTGT,0.524
16,TCTTGTAGATCAACAAGAGGTTAAGAAAGATCGA,1.4
17,ACTAGCAGGCCATGGGTCACTCAAGATTAGTCCG,1.75
18,CGAACTAGGTAAGAACAGGACAGTGAAGGATGAT,-0.0524
19,ACTAGTTCGTCAGCTGAGGTCACACACAATTCGG,4.37
20,TAGCCTGGGTCATTGGGCCAGTATAGTACGCATC,3.04
